{"source": "PubChem BioAssay AID1347418", "about": "(Sanford-Burnham Center for Chemical Genomics, 2020)", "note": "The whole screen tested about 1,300 compounds, of which about 750 (58%) were called active. This is one part of the list. A number with no mark means an inactive call.", "data": [{"target": "Sulfhydryl oxidase 1 (Homo sapiens) (UniProt O00391)", "sequence (O00391 whole entry, looked up)": "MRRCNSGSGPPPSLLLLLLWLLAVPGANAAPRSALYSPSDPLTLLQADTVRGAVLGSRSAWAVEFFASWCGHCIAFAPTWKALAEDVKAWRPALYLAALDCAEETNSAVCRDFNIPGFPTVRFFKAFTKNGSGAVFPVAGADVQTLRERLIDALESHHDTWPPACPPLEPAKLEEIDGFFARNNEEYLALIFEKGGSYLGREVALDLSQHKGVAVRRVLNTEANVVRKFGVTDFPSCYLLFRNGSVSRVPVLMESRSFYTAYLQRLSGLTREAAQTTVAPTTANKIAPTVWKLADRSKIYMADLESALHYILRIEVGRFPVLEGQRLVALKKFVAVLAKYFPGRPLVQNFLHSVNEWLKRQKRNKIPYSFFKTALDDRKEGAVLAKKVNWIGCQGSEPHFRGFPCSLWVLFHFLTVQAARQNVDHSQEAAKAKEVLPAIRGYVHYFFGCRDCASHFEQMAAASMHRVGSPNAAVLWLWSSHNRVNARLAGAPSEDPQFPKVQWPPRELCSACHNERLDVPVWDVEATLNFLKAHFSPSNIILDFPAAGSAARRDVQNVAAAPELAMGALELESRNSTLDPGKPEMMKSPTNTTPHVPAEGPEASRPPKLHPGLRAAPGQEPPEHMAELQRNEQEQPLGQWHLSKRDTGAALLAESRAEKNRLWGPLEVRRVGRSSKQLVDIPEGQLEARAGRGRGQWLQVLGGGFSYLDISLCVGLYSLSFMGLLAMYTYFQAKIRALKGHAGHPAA", "assay": "inhibition of human sulfhydryl oxidase QSOX1 – biochemical, ROS-Glo H2O2 luminescence, HTS, primary screen (AID 1347418)", "details": "recombinant QSOX1, ROS-Glo H2O2 luminescence; at 12.5 µM; active compounds read high; active = any value above zero", "values": [{"smiles": "COc1cc2ncnc(Nc3cccc(Cl)c3)c2cc1OC", "inhibition": "-1.3%"}, {"smiles": "O=C1NC(=O)c2cc(Nc3ccccc3)c(Nc3ccccc3)cc21", "inhibition": "44.9% (active)"}, {"smiles": "NC[C@H]1O[C@@H](n2cnc3c(N)ncnc32)[C@H](O)[C@@H]1O", "inhibition": "-4.6%"}, {"smiles": "NCCCNCCSP(=O)(O)O", "inhibition": "1.1% (active)"}, {"smiles": "Cc1[nH]c(=O)c(C#N)cc1-c1ccncc1", "inhibition": "-3.2%"}, {"smiles": "CCc1ccc2c(-c3cccc(Cl)c3)nc(=O)n(CC)c2n1", "inhibition": "-0.7%"}, {"smiles": "COc1ccc(CN(CCN(C)C)c2ccccn2)cc1", "inhibition": "1.5% (active)"}, {"smiles": "O=[N+]([O-])c1ccc2c(c1)S(=O)(=O)C=C2", "inhibition": "2% (active)"}, {"smiles": "NCCCCN=C(N)N", "inhibition": "2.1% (active)"}, {"smiles": "Nc1ncnc2c1ncn2[C@@H]1O[C@H](COP(=O)(O)OP(=O)(O)OP(=O)(O)OP(=O)(O)OC[C@@H]2O[C@H](n3cnc4c(N)ncnc43)C(O)[C@@H]2O)[C@H](O)C1O", "note": "(stereo not given in full)", "inhibition": "3.7% (active)"}, {"smiles": "O=C(c1ccccc1)c1ccc2n1CCC2C(=O)O", "note": "(stereo not given)", "inhibition": "-5%"}, {"smiles": "CN1CCc2ccccc2Cc2[nH]c3ccccc3c2CC1", "inhibition": "6.3% (active)"}, {"smiles": "CNCC(O)c1ccc(O)c(O)c1", "note": "(stereo not given)", "inhibition": "2.8% (active)"}, {"smiles": "O=c1[nH]c2cc(C(F)(F)F)ccc2n1-c1cc(C(F)(F)F)ccc1O", "inhibition": "1.4% (active)"}, {"smiles": "O=C(O)[C@@H]1C[C@@H](C(=O)O)N1", "inhibition": "-2.9%"}, {"smiles": "CCCCCCCCCC(=O)NC(CN1CCOCC1)[C@H](O)c1ccccc1", "note": "(stereo not given in full)", "inhibition": "4.7% (active)"}, {"smiles": "CN(C)c1ccc(/C=C2\\C(=O)Nc3ccccc32)cc1", "inhibition": "42.8% (active)"}, {"smiles": "CC(C)(C(=O)O)c1ccc(C(O)CCCN2CCC(C(O)(c3ccccc3)c3ccccc3)CC2)cc1", "note": "(stereo not given)", "inhibition": "-1.3%"}, {"smiles": "COc1ccc(-c2cc3ncc(C)n3c(Nc3ncccc3C(N)=O)n2)cc1OC", "inhibition": "-0.2%"}, {"smiles": "COC(=O)[C@@H](N)Cc1ccc(O)c(O)c1", "inhibition": "1.3% (active)"}, {"smiles": "Nc1ncn([C@@H]2O[C@H](CO)[C@H](O)C2O)c(=O)n1", "note": "(stereo not given in full)", "inhibition": "-0.8%"}, {"smiles": "Nc1ncnc2nc(-c3ccc(N4CCOCC4)nc3)cc(-c3cccc(Br)c3)c12", "inhibition": "10% (active)"}, {"smiles": "N#C/C(=C\\c1ccc(O)c(O)c1)C(=O)Nc1ccccc1", "inhibition": "26.5% (active)"}, {"smiles": "Cc1cc(C(C)(C)C)cc(C)c1CC1=NCCN1", "inhibition": "3.9% (active)"}, {"smiles": "Cc1ccc(N(CC2=NCCN2)c2cccc(O)c2)cc1", "inhibition": "34.7% (active)"}, {"smiles": "CCCn1cnc2c1c(=O)n(CCCCC(C)=O)c(=O)n2C", "inhibition": "2.6% (active)"}, {"smiles": "NC(=Nc1ccccc1)NC(=O)c1nc(Cl)c(N)nc1N", "inhibition": "-0.3%"}, {"smiles": "CCCn1c(=O)[nH]c(=O)c2[nH]cnc21", "inhibition": "-1.8%"}, {"smiles": "NC(=O)c1ncn([C@@H]2O[C@H](CO)[C@@H](O)[C@H]2O)c1O", "inhibition": "-0.4%"}, {"smiles": "OCCN1CCN(CCCN2c3ccccc3Sc3ccc(Cl)cc32)CC1", "inhibition": "45.4% (active)"}, {"smiles": "O=c1c(-c2ccc(O)cc2)coc2cc(O)cc(O)c12", "inhibition": "-5.9%"}, {"smiles": "O=C(Nc1ccccc1)c1cc([N+](=O)[O-])ccc1Cl", "inhibition": "1.2% (active)"}, {"smiles": "NS(=O)(=O)c1cc2c(cc1Cl)NCNS2(=O)=O", "inhibition": "-0.5%"}, {"smiles": "CCCCCCCCCCCCCCCCCCOC[C@H](COP(=O)([O-])OCC[N+](C)(C)C)OC", "inhibition": "3.3% (active)"}, {"smiles": "Nc1nc2c(ncn2COCCO)c(=O)[nH]1", "inhibition": "0%"}, {"smiles": "CN(C)CCC(c1ccc(Cl)cc1)c1ccccn1", "note": "(stereo not given)", "inhibition": "2.8% (active)"}, {"smiles": "COC(=O)c1c(C)[nH]c(C)c1C(=O)c1ccccc1Cc1ccccc1", "inhibition": "1.9% (active)"}, {"smiles": "Cc1ccccc1N1C(=O)c2cc(S(N)(=O)=O)c(Cl)cc2NC1C", "note": "(stereo not given)", "inhibition": "0.3% (active)"}, {"smiles": "N[C@H](C(=O)O)[C@H](Cc1ccccc1)C(=O)O", "inhibition": "0.5% (active)"}, {"smiles": "Cc1cc2c(cc1Cl)N(C(=O)Nc1ccc(Oc3cccnc3C)nc1)CC2", "inhibition": "1.2% (active)"}, {"smiles": "COc1ccc2c(c1)c(CC(=O)O)c(C)n2Cc1ccc(Cl)cc1", "inhibition": "-5.1%"}, {"smiles": "COc1ccccc1N1CCN(CCN(C(=O)C2CCCCC2)c2ccccn2)CC1", "inhibition": "9.7% (active)"}, {"smiles": "Cc1cccc(C)c1OCC(C)N", "note": "(stereo not given)", "inhibition": "-0.4%"}, {"smiles": "O=C1c2c(O)cc(O)cc2OC(c2ccc(O)c(O)c2)C1O", "note": "(stereo not given)", "inhibition": "9.8% (active)"}, {"smiles": "CN(C)CCCN1c2ccccc2Sc2ccccc21", "inhibition": "46.3% (active)"}, {"smiles": "CC(CCc1ccc(O)cc1)NCCc1ccc(O)c(O)c1", "note": "(stereo not given)", "inhibition": "17.1% (active)"}, {"smiles": "CC1=NS(=O)(=O)c2cc(Cl)ccc2N1", "inhibition": "-1.4%"}, {"smiles": "CC(C)NCC(O)c1ccc(NS(C)(=O)=O)cc1", "note": "(stereo not given)", "inhibition": "-5.9%"}, {"smiles": "C[C@H]1CC2C3CCC4=CC(=O)C=C[C@]4(C)[C@@]3(Cl)[C@@H](O)C[C@]2(C)[C@@]1(O)C(=O)CO", "note": "(stereo not given in full)", "inhibition": "8.8% (active)"}, {"smiles": "Cc1cc2c(cc1Cl)N(C(=O)Nc1ccnc3ccccc13)CC2", "inhibition": "16.8% (active)"}, {"smiles": "C[C@]12CCC(=O)C=C1CC[C@@H]1[C@@H]2CC[C@@]2(C)[C@H]1CC[C@]2(O)C(=O)CO", "inhibition": "1.9% (active)"}, {"smiles": "N[C@H](C(=O)O)c1cc(O)cc(O)c1", "inhibition": "-6.1%"}, {"smiles": "CCCn1c(=O)c2c(ncn2C)n(CCC)c1=O", "inhibition": "4.1% (active)"}, {"smiles": "CC[C@@H](C)[C@H]1O[C@]2(CC[C@@H]1C)C[C@@H]1C[C@@H](C/C=C(\\C)[C@@H](O[C@H]3C[C@H](OC)[C@@H](O[C@H]4C[C@H](OC)[C@@H](O)[C@H](C)O4)[C@H](C)O3)[C@@H](C)/C=C/C=C3\\CO[C@@H]4[C@H](O)C(C)=C[C@@H](C(=O)O1)[C@]34O)O2", "inhibition": "1.1% (active)"}, {"smiles": "O=C(O)CN(CCN(CC(=O)O)CC(=O)O)CCN(CC(=O)O)CC(=O)O", "inhibition": "-5%"}, {"smiles": "Nc1nc(OCc2ccccc2)c2[nH]cnc2n1", "inhibition": "2% (active)"}, {"smiles": "CCn1nc(C(=O)O)c(=O)c2cc3c(cc21)OCO3", "inhibition": "3.1% (active)"}, {"smiles": "Cc1ccccc1/C=C/C1=NCCN1", "inhibition": "0.5% (active)"}, {"smiles": "Cc1cc2c(C(C)C)c(O)c(O)c(C=O)c2c(O)c1-c1c(C)cc2c(C(C)C)c(O)c(O)c(C=O)c2c1O", "inhibition": "50.4% (active)"}, {"smiles": "CNCCC=C1c2ccccc2CCc2ccccc21", "inhibition": "2.3% (active)"}, {"smiles": "COc1cc(/C=C(\\C#N)C(=O)c2ccc(O)c(O)c2)cc(I)c1O", "inhibition": "27.3% (active)"}, {"smiles": "O=C(O)CC1CCCc2ccccc2C1O", "note": "(stereo not given)", "inhibition": "-2.6%"}, {"smiles": "C=C1N=C(N=NC2=C(S(=O)(=O)[O-])[C+]=C(S(=O)(=O)[O-])[C+]=C2)[C+](COP(=O)([O-])O)C(C=O)=C1O", "inhibition": "-3.7%"}, {"smiles": "Cc1oncc1C(=O)Nc1ccc(C(F)(F)F)cc1", "inhibition": "6.7% (active)"}, {"smiles": "CC(=O)SC1CC2=CC(=O)CC[C@]2(C)C2CC[C@@]3(C)C(CC[C@@]34CCC(=O)O4)C12", "note": "(stereo not given in full)", "inhibition": "-4.3%"}, {"smiles": "COc1ccc(CCN(C)CCCC(C#N)(c2cc(OC)c(OC)c(OC)c2)C(C)C)cc1OC", "note": "(stereo not given)", "inhibition": "4% (active)"}, {"smiles": "O=C(CCc1ccc(O)cc1)c1c(O)cc(O)cc1O", "inhibition": "6.2% (active)"}, {"smiles": "CCCC1O[C@@H]2C[C@H]3[C@@H]4CCC5=CC(=O)C=C[C@]5(C)[C@H]4[C@@H](O)C[C@]3(C)[C@]2(C(=O)CO)O1", "note": "(stereo not given in full)", "inhibition": "-0.8%"}, {"smiles": "COc1cc(C(O)CO)ccc1O", "note": "(stereo not given)", "inhibition": "4.8% (active)"}, {"smiles": "COc1ccccc1N1CCN(CCCCN2C(=O)c3ccccc3C2=O)CC1", "inhibition": "3.6% (active)"}, {"smiles": "CCNC(=O)N1CCN(CCCC(c2ccc(F)cc2)c2ccc(F)cc2)CC1", "inhibition": "-0.9%"}, {"smiles": "O=C1c2ccccc2C(=O)c2c(NCCc3ccc(O)cc3)ccc(NCCc3ccc(O)cc3)c21", "inhibition": "11% (active)"}, {"smiles": "CCN(CC)C(C)CN1c2ccccc2Sc2ccccc21", "note": "(stereo not given)", "inhibition": "50.6% (active)"}, {"smiles": "O=C1CCC(N2C(=O)c3ccccc3C2=O)C(=O)N1", "note": "(stereo not given)", "inhibition": "-1.8%"}, {"smiles": "c1ccc2c(c1)CCC[C@H]2Nc1nc2ccccc2[nH]1", "inhibition": "12.1% (active)"}, {"smiles": "CC1CNCCN1S(=O)(=O)c1cccc2cnccc12", "note": "(stereo not given)", "inhibition": "10.4% (active)"}, {"smiles": "CC(=O)Nc1nnc(S(N)(=O)=O)s1", "inhibition": "0.8% (active)"}, {"smiles": "OCCN1CCN(CC/C=C2/c3ccccc3Sc3ccc(C(F)(F)F)cc32)CC1", "inhibition": "0.6% (active)"}, {"smiles": "CCN(Cc1ccncc1)C(=O)C(CO)c1ccccc1", "note": "(stereo not given)", "inhibition": "-4.5%"}, {"smiles": "Cc1cn([C@H]2C[C@@H](N=[N+]=[N-])[C@@H](CO)O2)c(=O)[nH]c1=O", "inhibition": "1.9% (active)"}, {"smiles": "Brc1c(Br)c(Br)c2n[nH]nc2c1Br", "inhibition": "1% (active)"}, {"smiles": "CNC(=O)Oc1ccc2c(c1)[C@]1(C)CCN(C)[C@@H]1N2C", "inhibition": "2.6% (active)"}, {"smiles": "CC(C(=O)O)c1ccc(CC2CCCC2=O)cc1", "note": "(stereo not given)", "inhibition": "0.1% (active)"}, {"smiles": "Cc1ccc(C(=O)Nc2ccc(S(=O)(=O)[O-])c3c2C(S(=O)(=O)[O-])=[C+]C(S(=O)(=O)O)=[C+]3)cc1NC(=O)c1cccc(NC(=O)Nc2cccc(C(=O)Nc3cc(C(=O)Nc4ccc(S(=O)(=O)[O-])c5c4C(S(=O)(=O)[O-])=[C+]C(S(=O)(=O)O)=[C+]5)ccc3C)c2)c1", "inhibition": "-5.3%"}, {"smiles": "CC(C)(C)c1ccc(C(=O)CCCN2CCC(OC(c3ccccc3)c3ccccc3)CC2)cc1", "inhibition": "-3.2%"}, {"smiles": "CCN1CCCC1CNC(=O)c1cc(S(=O)(=O)CC)c(N)cc1OC", "note": "(stereo not given)", "inhibition": "-1%"}, {"smiles": "CC(N)=O", "inhibition": "4.6% (active)"}, {"smiles": "Ic1ccc(N2CCN(Cc3c[nH]c4ncccc34)CC2)cc1", "inhibition": "15.6% (active)"}, {"smiles": "CCN(CC)CCCN(c1ccccc1)C1Cc2ccccc2C1", "inhibition": "40.2% (active)"}, {"smiles": "O=C(O)Cc1c[nH]c2ccc(O)cc12", "inhibition": "15.6% (active)"}, {"smiles": "O=C(CCCN1CCC(O)(c2cccc(C(F)(F)F)c2)CC1)c1ccc(F)cc1", "inhibition": "-4.6%"}, {"smiles": "COc1cccc(-c2cc(=O)c3ccccc3o2)c1N", "inhibition": "0.9% (active)"}, {"smiles": "Clc1ccc(Cn2c(CN3CCCC3)nc3ccccc32)cc1", "inhibition": "-0.7%"}, {"smiles": "CCCNCC(O)COc1ccccc1C(=O)CCc1ccccc1", "note": "(stereo not given)", "inhibition": "-7.1%"}, {"smiles": "CCCCCCCCCCCCCCCC(=O)NCCO", "inhibition": "-1.3%"}, {"smiles": "CC(=O)NNC(=O)N1Cc2ccccc2Oc2ccc(Cl)cc21", "inhibition": "2.6% (active)"}, {"smiles": "CCN(CC)CCNC(=O)c1ccc(NC(C)=O)cc1", "inhibition": "0.3% (active)"}, {"smiles": "COC(=O)C1=CO[C@@H](O)[C@@H]2C(CO)=CC[C@H]12", "inhibition": "-3.2%"}, {"smiles": "NCCCCN", "inhibition": "-2.1%"}, {"smiles": "O=C(O)COCCN1CCN(C(c2ccccc2)c2ccc(Cl)cc2)CC1", "note": "(stereo not given)", "inhibition": "0.5% (active)"}]}]}
